Hits are enriched below; roughly 8.5% of the tested compounds scored in any of these assays.
Sfp PPTase inh = blocks B. subtilis Sfp PPTase activity; Biochemical Sfp PPTase activity, qHTS; 310,000 compounds, 3.5% hits; Potency, µM, without a hit: largest response in the series, negative = inhibition, most hits filed as inhibitors;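 note: the enzyme is Sfp with the accession as filed and its product quenches rhodamine fluorescence; potency is the fitted concentration of half-maximal effect; 0% = enzyme reaction without inhibitor and -100% = no enzyme wells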
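Fluorescence-quenching assay: 15 nM Sfp-PPTase preincubated 15 min at room temperature with compound, then 5 uM rhodamine-CoA and 12.5 uM BHQ-2-labelled YbbR peptide added. Fluorescence (ex 525/em 598 nm) read at start and after 30 min; difference gives rate.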
NPSR antagonist = antagonists of human neuropeptide S receptor cAMP signaling; Q6W5P4; Potency, µM (top dose mostly 38.3 µM), for inactives: at the highest dose activity change, negative = inhibition, usual class: inhibitors; CHO-NPSR cells, cAMP TR-FRET, antagonist mode; 220,000 compounds, 1% hits; note: potency is the fitted concentration of half-maximal effect; nearly all actives have a fitted effect of over 50% in size
Target sequence (Q6W5P4 whole entry, looked up): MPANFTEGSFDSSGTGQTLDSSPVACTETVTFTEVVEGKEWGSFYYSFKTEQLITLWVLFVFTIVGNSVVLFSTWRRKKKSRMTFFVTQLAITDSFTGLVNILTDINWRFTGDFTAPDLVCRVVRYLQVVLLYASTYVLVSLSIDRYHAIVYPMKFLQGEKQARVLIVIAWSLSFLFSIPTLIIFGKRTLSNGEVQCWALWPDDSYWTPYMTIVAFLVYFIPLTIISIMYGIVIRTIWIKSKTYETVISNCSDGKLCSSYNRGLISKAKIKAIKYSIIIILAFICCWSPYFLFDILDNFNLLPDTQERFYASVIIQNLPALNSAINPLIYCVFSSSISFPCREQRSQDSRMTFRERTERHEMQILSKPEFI
KDM4E inh = inhibitors of human JMJD2E histone demethylase; B2RXH2; Potency, µM (top dose mostly 57.1 µM), for inactives: top-dose activity change, negative = inhibition, actives largely listed as inhibitors; JMJD2E catalytic domain, FDH-coupled NADH fluorescence (FDH is formaldehyde dehydrogenase); 230,000 compounds, 1.6% hits; AID 2147; active = well fitted inhibition curve with a large enough effect, not every such curve was filed as active; inconclusive = small, poorly fitted or top-dose-only effect, or another doubt; inactive = no such curve, though single readings can be large or run the other way;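 note: potency is the fitted concentration of half-maximal effect; 0% = wells with enzyme and -100% = buffer wells without enzyme; nearly all actives have a fitted effect of over 50% in size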
GoLoco inh red = inhibitors of human Gai1-RGS12 GoLoco interaction (red fluorophore) | Potency, µM (series often up to 61.6 µM), inactives show top-dose activity, negative = inhibition, usual class: inhibitors | P63096 | Gai1:RGS12 GoLoco peptide FP, rhodamine, 10 min | 230,000 compounds, 0.44% hits; active = well fitted inhibition curve with a large enough effect, not every such curve was filed as active; inactive = no such curve, though single readings can be large or run the other way; note: potency is the fitted concentration of half-maximal effect; nearly all actives have a fitted effect of over 30% in size
Target sequence (P63096 whole entry, looked up): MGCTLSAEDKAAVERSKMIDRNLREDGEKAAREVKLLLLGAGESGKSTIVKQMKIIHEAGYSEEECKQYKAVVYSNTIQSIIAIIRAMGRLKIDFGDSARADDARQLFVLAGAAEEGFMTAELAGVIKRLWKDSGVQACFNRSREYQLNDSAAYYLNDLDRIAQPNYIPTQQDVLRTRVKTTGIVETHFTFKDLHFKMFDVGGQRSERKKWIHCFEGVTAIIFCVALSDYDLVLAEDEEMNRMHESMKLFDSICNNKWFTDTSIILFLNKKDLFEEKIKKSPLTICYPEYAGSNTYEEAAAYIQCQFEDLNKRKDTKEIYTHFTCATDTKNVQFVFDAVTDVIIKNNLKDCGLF
ALDH1A1 inh = ALDH1A1 (human) enzyme inhibition | P00352 | Purified ALDH1A1, NADH fluorescence, propionaldehyde substrate | Potency, µM (series often up to 75.3 µM), inactives show at the highest dose activity, negative = inhibition, usual class: inhibitors | 220,000 compounds, 7.3% hits; active = well fitted inhibition curve with a large enough effect, not every such curve was filed as active; inconclusive = small, poorly fitted or top-dose-only effect, or another doubt; inactive = no such curve, though single readings can be large or run the other way;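 note: potency is the fitted concentration of half-maximal effect; plate controls were no enzyme wells and a reference inhibitor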
Coupling enz = coupling enzyme interference in Giardia aldolase counter-screen | coupling enzyme system counterscreen, AmpLite Red fluorescence | activity change, negative = inhibition, % at 58.2 µM, hits read low | 290,000 compounds, 0.67% hits | AID 2472; in the data active = activity change below about -30%
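Fluorescence at 525 nm excitation and 598 nm emission measured inhibition of the coupled detection system without aldolase. Compounds (at 57.5 uM final) were preincubated 10 min at room temperature with coupling enzyme reagent before a 20 min substrate/AmpLite Red step.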
Numbers without * were called inactive; ? = inconclusive; · = no result shown; [ ] = remark or other dose. Unless noted, calls come from the whole dose curve; as a rule, active = well fitted curve in the direction sought with a large enough effect; inconclusive = small, poorly fitted or top-dose-only effect, or another doubt; inactive = no such curve, though single readings can be large; an effect the other way counts as inactive or inconclusive. Unless noted, % is set by controls: 0 for no effect and ±100 for the full control effect.

SMILES	Sfp PPTase inh	NPSR antagonist	KDM4E inh	GoLoco inh red	ALDH1A1 inh	Coupling enz
O=C(CC(=O)N/N=C/c1ccc(C(=O)O)cc1)NCCc1ccccc1	20%	·	·	·	·	0
COc1cccc(Nc2ncnc3c2cnn3C)c1	-6%	8%[46.1 µM]	-8%	3%	-5%	-1
CN1CCCN(Cc2ccccc2Br)CC1	79µM*	·	·	·	·	0
Cc1ccn2c(c1)nc(=S)n2C(=O)c1ccco1	?	4%	-24%	4%	?	2
Cc1cc(NC(=S)Nc2ccc(C)c(Cl)c2)n[nH]1	?	-35%	-3%	9%	1.4µM*	-6
COc1ccc2[nH]c(=O)c(CN(Cc3ccccc3OC)Cc3nnnn3CC3CCCO3)cc2c1 (stereo not given)	?	-27%[46.1 µM]	?	-5%	?	-25
CC1(C)C(=O)C=C[C@]2(C)C1CC(=O)[C@]1(C)C2CC[C@@]2(C)C(c3ccoc3)OC(=O)C3O[C@@]321 (stereo not given in full)	11%	·	-2%	-3%	-10%	0
S=C(Nc1ccc(Nc2ccccc2)cc1)N1CCN(c2ncccn2)CC1	-22%	-13%	3%	10%	13µM*	0
NNC(=O)c1nnn(-c2nonc2N)c1CN1CCc2ccccc2C1	16%	3%	26%	23%	4µM*	0
COC(=O)c1sccc1NC(=O)CSc1nnnn1-c1ccccc1F	-8%	?	-3%	11%	14µM*	0
Cn1c(N)c(S(=O)(=O)NCc2ccc(F)cc2)c(=O)n(C)c1=O	15%	·	·	·	·	·
O=c1[nH]nc(CNc2ccc(O)cc2)c2ccccc12	?	-13%[46.1 µM]	?	-29%	?	-49*
CC(C)=CC[C@@H](O)C1=CC(=O)c2c(O)ccc(O)c2C1=O	50µM*	·	·	-18%	?	·
O=[N+]([O-])c1cc(/C=N/n2cnnc2)ccc1N1CCCC1	-3%	-15%	-5%	8%	1µM*	0
CCOC(=O)C(C)Sc1nc2c(c(=O)[nH]c(=O)n2C)n1C/C=C(/C)Cl (stereo not given)	22µM*	-5%[46.1 µM]	-7%	0%	7.1µM*	-1
CCn1c(SCC(=O)Nc2cc(C)on2)nnc1-c1ccco1	0%	-10%[46.1 µM]	-11%	-10%	?	-6
O=c1c(-c2cccs2)nc2cnc(Nc3ccccc3)nc2n1C[C@H]1CCCO1	6%	·	·	15%	?	0
S=C(Nc1ccc2c(c1)OCO2)NC1CCN(Cc2ccccc2)CC1	14%	2%[46.1 µM]	-5%	1%	13µM*	0
COc1ccccc1CC(NC(C)=O)C(=O)NC1CCN(c2nnnn2-c2ccccc2)CC1 (stereo not given)	6%	-6%[46.1 µM]	-1%	5%	5.6µM*	0
COc1ccc(-c2nnc(SCc3c(C)noc3C)o2)cc1	2%	-5%	6%	6%	-4%	4
CCCCCNCC(=O)Nc1cccc(C(=O)Nc2cccc(C(F)(F)F)c2)c1	32µM*	?	?	-6%	-8%	3
COc1ccc(S(=O)(=O)NC(CC(=O)NCCc2ccc(OC)c(OC)c2)c2ccco2)cc1 (stereo not given)	4%	10%[46.1 µM]	1%	-9%	13µM*	1
COc1ccc(N(CC(=O)NCC2CCCO2)C(=O)CCC(=O)Nc2cc(C)on2)cc1OC (stereo not given)	9%	·	·	·	·	1
COc1ccc(-c2ccc(C3C4C=CCC(C)C4C(=O)N3Cc3ccccc3)c(F)c2)cc1OC (stereo not given)	?	·	·	·	·	0
O=C(c1ccccn1)N1CCCC(N2CCN(c3ccccc3)CC2)C1 (stereo not given)	10%	·	·	·	·	·
SMILES	Sfp PPTase inh	NPSR antagonist	KDM4E inh	GoLoco inh red	ALDH1A1 inh	Coupling enz
C=C(C)CSC1=C(C#N)C(c2ccsc2)CC(=O)N1 (stereo not given)	28µM*	-5%[46.1 µM]	?	-11%	16µM*	-6
O=C(CSc1ncn[nH]1)Nc1ccc(OCc2ccccc2)cc1	-4%	13%	-19%	4%	-10%	0
Cc1cc(/C=C2\SC(=S)N(C)C2=O)c(C)n1-c1cccc(O)c1	?	?	-18%	69%	·	-4
CCc1nnc(NC(=O)C2Cc3ccccc3CN2S(=O)(=O)c2c(C)c(C)cc(C)c2C)s1 (stereo not given)	-6%	-25%[46.1 µM]	-3%	13%	-9%	-6
Cc1cc(C)c2c(-n3cccc3)c(C(=O)NNS(=O)(=O)c3ccc(Br)cc3)sc2n1	-9%	-22%[46.1 µM]	4%	4%	0.089µM*	15
CCc1ccc(NC(=O)c2c(C(=O)Nc3ccccc3)sc3nc(C)cc(=O)n23)cc1	-13%	-31%	-4%	46%	0.89µM*	1
O=C(OCC(=O)N1CCN(c2ccccc2)CC1)c1ccco1	1%	2%[46.1 µM]	5%	-36%	2.2µM*	2
COc1ccc(-n2c(Cc3cccn3C)nnc2SCC(=O)Nc2ccccc2F)cc1	-8%	-14%	-15%	4%	16µM*	3
CC/C=C/[C@@H](c1ccccc1)[C@H](C)C(O)CC(=O)SC(C)(C)C (stereo not given in full)	11%	·	·	·	·	1
O=C(N(c1ccccc1)c1ccccc1)N(c1ccccc1)c1ccccc1	-21%	?	-3%	8%	-13%	7
COc1cccc(C(=O)NCC(=O)OCC(=O)Nc2ncc(Cl)cc2Cl)c1	-1%	1%	-10%	22%	1%	1
Cc1cccc(C)c1NC(=O)/C(C#N)=C/c1ccc(-c2ccc(C(=O)O)cc2)o1	4%	·	·	·	·	2
CCCN(CCC)C1=CC(=[N+]2CCCC2)CC(C)(C)C1	-18%	2%	5%	7.9µM*	3%	3
Cc1ccc([N+](=O)[O-])c(C)[n+]1C	-25%	-17%	18µM*	-9%	-3%	-8
C#C[C@]1(OC(C)=O)CC[C@H]2[C@@H]3CCC4=C/C(=N/O)CC[C@@H]4[C@H]3CC[C@@]21CC	79µM*	·	·	·	·	·
O=C1c2cccc(OCC(=O)N3CCCc4ccccc43)c2CCN1Cc1ccc(F)cc1	-17%	-22%	-20%	-15%	?	-2
Cc1c(Cl)sn(-c2ccc(Cl)cc2)c1=O	0.71µM*	2.5µM*	-1%	14µM*	1.8µM*	7
CCOc1ccc(N2C(=O)CC(NC3CCN(C(=O)c4ccc(F)cc4)CC3)C2=O)cc1 (stereo not given)	2%	·	·	·	·	2
Cc1cccc2cc(-c3nc4c(C)cccn4c3NCc3ccco3)c(=O)[nH]c12	14%	-22%[46.1 µM]	0%	10%	20µM*	-1
Cc1cccc(C)c1NC(=S)N(CCN(C)C)C(C)c1ccccn1 (stereo not given)	-25%	17%	?	1%	11%	2

Screening results from PubChem BioAssay.
